Screening results: PubChem BioAssay, Johns Hopkins Ion Channel Center
KCNQ2 block: inhibitors of rat KCNQ2 potassium channel; hit rate 1.1% among 310,000; CHO-K1 KCNQ2, FluxOR thallium flux, 20 min; active compounds read low; AID 2156; B-score at 10 µM; O88943;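 active = fluorescence ratio B-score at most minus 3 library SDs, with starting brightness B-score within 2 library SDs, cut at about -5.5 in these data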
KCNQ2 pot: enhances the rat KCNQ2 potassium channel; O88943; CHO-K1 KCNQ2, FluxOR thallium flux fluorescence; active compounds read high; B-score at 10 µM; hit rate 0.54% among 310,000; AID 2239;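 active = fluorescence ratio B-score at least 3 SD of library B-scores, with initial fluorescence B-score within 3 of them, cut at about 5.3 in these data; same plate scores as AID 2156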;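 note: B-score of peak minus minimum over baseline fluorescence ratio after K+ and Tl+ stimulus; positive B-score means potentiation of KCNQ2 with more thallium influx and brighter signal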
Kir21 confirm: confirmation of mouse Kir2.1 potassium channel inhibitors. hit rate 41% among 2,300. Kir2.1-expressing cells, FluxOR thallium flux fluorescence; active compounds read low. Tl flux remaining, % of negative control (active compounds read low), % at 10 µM. shares compounds with KCNQ2 pot;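 active = Primary-screen hit whose thallium flux fell at least 3 control SD below untreated wells in both duplicates, with normal baseline fluorescence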;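 note: 0% = blank wells without stimulus and 100% = stimulated no-compound controls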
HEK293 Tl flux: counter-screen for Kir2.1 inhibitors: effect in parental HEK293 cells | shares compounds with KCNQ2 pot | FluxOR thallium flux fluorescence; 0% = unstimulated blank wells | FluxOR signal as % of negative control (100 = no effect), % at 10 µM | hit rate 19% among 2,300 | AID 2105;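 active = dye signal at least 3 control SD above or below untreated wells in both duplicates, raw fluorescence within 3, either direction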;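 note: percent is based on the flux ratio of peak minus minimum fluorescence over baseline F0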
CHO-K1 ctr: alters thallium flux in parental CHO-K1 cells, KCNQ2 counter-screen. shares compounds with KCNQ2 pot. FluxOR thallium flux fluorescence; zero = vehicle mean+3SD, 100% = vehicle-minus-blank window. activity increase over 3SD of controls, % at 10 µM. hit rate 43% among 1,200. AID 2282;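 active = signal rise of at least 3 SD above the untreated control mean, in both duplicate wells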;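 note: counter screen of KCNQ2 potentiator hits so any rise reflects channel-independent effects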
KCNQ1 pot spec: human KCNQ1 counter-target activity of KCNQ2 potentiators; shares compounds with KCNQ2 pot; CHO KCNQ1 stable, FluxOR thallium flux fluorescence; beyond 3SD, as % of vehicle-control signal; activation over 3SD threshold, % at 10 µM; hit rate 28% among 1,200; AID 2283;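 active = fluorescence ratio rise of at least 3 SD of vehicle wells above their mean, in both replicate wells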;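 note: 0% = vehicle mean plus 3 SD and 100% = vehicle minus unstimulated blank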
Target sequence (P51787 whole entry, looked up): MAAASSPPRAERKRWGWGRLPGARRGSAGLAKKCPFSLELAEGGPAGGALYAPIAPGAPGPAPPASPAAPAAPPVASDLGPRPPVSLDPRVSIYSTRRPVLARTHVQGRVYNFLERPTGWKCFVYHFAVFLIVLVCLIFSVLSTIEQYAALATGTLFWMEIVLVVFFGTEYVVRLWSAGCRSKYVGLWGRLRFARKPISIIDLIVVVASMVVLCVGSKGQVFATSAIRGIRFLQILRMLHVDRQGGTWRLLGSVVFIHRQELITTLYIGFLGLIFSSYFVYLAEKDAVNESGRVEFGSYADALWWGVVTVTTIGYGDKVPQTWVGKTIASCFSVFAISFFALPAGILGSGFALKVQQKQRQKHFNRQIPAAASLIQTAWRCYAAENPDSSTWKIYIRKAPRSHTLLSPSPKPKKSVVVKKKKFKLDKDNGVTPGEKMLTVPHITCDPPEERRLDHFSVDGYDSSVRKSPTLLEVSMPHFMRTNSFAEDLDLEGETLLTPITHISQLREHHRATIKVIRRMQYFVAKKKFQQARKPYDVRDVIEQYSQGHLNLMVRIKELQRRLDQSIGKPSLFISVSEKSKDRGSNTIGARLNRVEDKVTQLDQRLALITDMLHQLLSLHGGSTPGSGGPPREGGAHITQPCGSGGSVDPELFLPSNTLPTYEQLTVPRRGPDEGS
KCNQ2 pot conf: rat KCNQ2 channel potentiator confirmation. hit rate 68% among 1,200. potentiation, less the hit threshold, % at 10 µM. AID 2287. shares compounds with KCNQ2 pot. CHO-KCNQ2 cells, FluxOR thallium flux fluorescence;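 active = fluorescence ratio rising 3 SD or more over the vehicle control mean in both replicates, plus primary screen hit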;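 note: peak minus minimum thallium fluorescence divided by baseline after K/Tl stimulus; 0% = vehicle mean plus 3 SD and 100% = vehicle minus unstimulated blank difference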
Kir21 spec: mouse Kir2.1 off-target activity of KCNQ2 potentiators. shares compounds with KCNQ2 pot. HEK293 Kir2.1, FluxOR thallium flux fluorescence. activity over 3SD threshold, % at 10 µM. hit rate 2% among 1,200;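 active = fluorescence ratio rise of at least 3 SD above the vehicle-control mean, seen in both replicates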;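 note: 0% = vehicle mean plus 3 SD and 100% = vehicle minus no-stimulus blank window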
KCNQ2 W236L pot: KCNQ2 potentiators acting on retigabine-insensitive rat KCNQ2 W236L mutant | shares compounds with KCNQ2 pot | CHO KCNQ2-W236L, automated patch clamp current | current increase over 3SD of negative controls (%), active compounds read high, % at 25 µM | hit rate 10% among 940 | AID 2558;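 active = current increase at least 3 SD of the untreated controls above them in both duplicate recordings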
The depositor's hits bear a star; i = inactive; / = not tested or not shown. The list is not random: actives were taken first. Their share in the collection is about 1.6%.

SMILES	KCNQ2 block	KCNQ2 pot	Kir21 confirm	HEK293 Tl flux	others
COc1ccc(C(C)NCCC(c2ccc(OC(C)C)cc2)c2ccccc2OC)cc1 (stereo not given)	-6.6*	-6.6	56.5%*	i
O=C(CCCn1cncn1)N1CCCC(N2CCN(c3ccccc3F)CC2)C1 (stereo not given)	i	/	/	/
Cc1ccccc1-n1c(SCC(=O)NC(N)=O)nc2sc(-c3ccccc3)cc2c1=O	i	0.84	/	/
S=C(NCc1ccccc1)N1CCN(Cc2ccc3c(c2)OCO3)CC1	i	/	/	/
O=C(NN=C(Cc1ccccc1)Cc1ccccc1)c1ccccc1O	i	1.4	/	/
O=c1nc(SCc2ccccc2Cl)nc(-c2ccc(Cl)cc2)[nH]1	i	11.5*	i	147.5%*	CHO-K1 ctr=12.9*;KCNQ1 pot spec=-9.3;KCNQ2 pot conf=6.1*;Kir21 spec=-34.0;KCNQ2 W236L pot=i
COCCCNC(=O)c1cc(Nc2ccc(OC)cc2OC)nc2ccccc12	i	0.01	/	/
CCCn1c(N)c(C(=O)CN2CCc3ccccc3C2)c(=O)n(C)c1=O	i	/	/	/
O=c1c2cc(Cl)ccc2nc(-c2ccccc2Cl)n1O	i	2.45	/	/
Cc1[nH]c(-c2ccc(F)cc2)cc1C(=O)N1CCN(c2cccc(Cl)c2)CC1	i	/	/	/
COc1ccccc1CNC(=O)c1n[nH]c2ccccc12	i	0.13	/	/
CN1CCC(OC(=O)c2ccccc2)CC1	i	0.61	/	/
Cc1[nH]n(-c2ccccc2)c(=O)c1C(C[N+](=O)[O-])c1ccc(Br)cc1 (stereo not given)	i	/	/	/
CC1CCCCC1n1c(=S)[nH]c2ccccc2c1=O (stereo not given)	i	6.64*	i	207.5%*	CHO-K1 ctr=0.6*;KCNQ1 pot spec=19.8*;KCNQ2 pot conf=19.1*;Kir21 spec=-24.4;KCNQ2 W236L pot=i
O=C(Nc1ccnn1C1CCN(Cc2cc3ccccc3[nH]2)CC1)C1CCOC1 (stereo not given)	i	5.72*	i	i	CHO-K1 ctr=-8.6;KCNQ1 pot spec=1.5*;KCNQ2 pot conf=42.2*;Kir21 spec=-35.3;KCNQ2 W236L pot=i
CN1C(=O)C(CC(=O)NCC2CCCCC2)SC1=Nc1ccccc1 (stereo not given)	i	1.17	/	/
CCc1ccc(O)c(N=Cc2cccc(C)c2O)c1	i	7.45*	i	i	CHO-K1 ctr=-18.6;KCNQ1 pot spec=-12.3;KCNQ2 pot conf=17.4*;Kir21 spec=-20.1;KCNQ2 W236L pot=i
CC(C)C(NC(=O)c1c(F)cccc1F)C(=O)NC1CC(C)(C)NC(C)(C)C1 (stereo not given)	i	0.15	/	/
CCN(Cc1ccc(OC)c(COC)c1)CC1CCCN(CCc2cccc(F)c2)C1 (stereo not given)	i	/	/	/
N#Cc1c(N2CCOCC2)nc(N2CCCCC2)c2c1CCN(C1CCCCC1)C2	i	10.8*	i	i	CHO-K1 ctr=-15.7;KCNQ1 pot spec=10.4*;KCNQ2 pot conf=16.2*;Kir21 spec=-21.9;KCNQ2 W236L pot=i
CCN(CC)C(=O)Cn1cnc2sc(C(=O)NCCCN3CCOCC3)c(C)c2c1=O	i	0.12	/	/
O=C(NCCCN1CCOCC1)c1ccc(CSc2ccc(Cl)cc2)cc1	i	0.59	62.0%*	i
CC(CNC(=O)c1ccccc1Cl)NC(=O)c1ccccc1Cl (stereo not given)	i	/	/	/
O=C(NCCN1CCOCC1)c1cnn2c(-c3ccccc3)cc(-c3ccccc3)nc12	i	/	/	/
O=C(NC1CCCC1)c1cc(COc2ccc3ncccc3c2)on1	i	2.95	/	/
SMILES	KCNQ2 block	KCNQ2 pot	Kir21 confirm	HEK293 Tl flux	others
CCOc1ccc(-c2c(C(=O)N/N=C(\C)c3cccnc3)nnn2-c2nonc2N)cc1	i	0.95	/	/
CN(C)CCNc1ncnc2c1sc1nc(N3CCCC3)c3c(c12)CC(C)(C)OC3	i	4.81	/	/
Nc1nn(S(=O)(=O)c2cccc3nsnc23)cc1-c1ccc(Br)cc1	i	8.02*	i	i	CHO-K1 ctr=-12.3;KCNQ1 pot spec=8.4*;KCNQ2 pot conf=-17.2;Kir21 spec=-36.9
Cc1ccc(CNC(=O)CSc2ncc(C(=O)Nc3ccccc3)c(=O)n2C)cc1	i	/	/	/
CC(C)COCc1ccc(O)c2ncccc12	i	7.69*	i	i	CHO-K1 ctr=-27.3;KCNQ1 pot spec=11.3*;KCNQ2 pot conf=50.9*;Kir21 spec=-36.9;KCNQ2 W236L pot=i
O=C(CSC1=NCCS1)NC(NC(=O)CSC1=NCCS1)c1ccccc1	i	0.49	/	/
CCCc1nn(C)c(C(N)=O)c1[N+](=O)[O-]	i	0.75	/	/
O=C(COc1cccc(Br)c1)NN=C1c2ccccc2-c2ccccc21	i	/	/	/
COc1ccccc1NC(=O)c1nn(C)c(C(=O)Nc2ccccc2OC)c1[N+](=O)[O-]	i	/	/	/
CC(=O)N(C1CC(C)C(C#N)(C#N)C1(C#N)C#N)N(C)C (stereo not given)	i	23.8*	i	63.0%*
COc1cccc(CNc2cc(C)ccn2)c1O	i	0.73	/	/
CCOc1cccc(CN(C)CC2CCCN(CCc3ccc(Cl)cc3)C2)c1O (stereo not given)	i	/	48.0%*	i
COc1ccccc1NC(=O)C1=C(C)Nc2ncnn2C1c1ccccc1C (stereo not given)	i	0.97	/	/
CCCc1nc(NCc2ccccc2)c(C#N)c2c1CCCC2	i	/	/	/
COc1ccc(C2c3ccc4ccccc4c3Oc3ncn(CCCN(C)C)c(=N)c32)cc1 (stereo not given)	-6.14*	-6.14	36.5%*	i
CCOCCCNC(=O)c1ccc(/C=C2\Oc3ccccc3N(C)C2=O)cc1	i	/	/	/
COc1ccccc1-c1cc(C(F)(F)F)nc(N2CCCC2)n1	i	0.01	/	/
Cc1cc([N+](=O)[O-])ccc1NC(=O)c1csc(C)c1C	i	0.94	/	/
Fc1ccc(CNC2CCN(Cc3ccccc3)CC2)cc1	i	/	/	/
CC1=CC(C)(C)N(C(=O)CSc2nnc(C)s2)c2ccc(C)cc21	i	/	70.5%*	i
c1ccc(-c2nc(N3CCNCC3)nc3ccccc23)cc1	i	/	50.5%*	i
Cc1cc(OCC(O)CNC(C)c2ccccc2)ccc1C(C)C (stereo not given)	i	3.9	i	i
Cc1cc(O)c(C(C)C)cc1NS(=O)(=O)c1ccccc1	i	/	45.0%*	i
NC(=O)c1ccc(SCC(=O)OCC(=O)N2CCCC2=O)c([N+](=O)[O-])c1	i	0.56	/	/
CCOC(=O)C(NC(=O)c1ccccc1)=C1C=C(C)OC(C)=C1	i	6.82*	i	i	CHO-K1 ctr=1.7*;KCNQ1 pot spec=-6.8;KCNQ2 pot conf=8.7*;Kir21 spec=-32.1;KCNQ2 W236L pot=i
O=C(Nc1ccccc1Cl)c1ccc(=O)[nH]n1	i	/	/	/
COc1ccc(-c2cc(C(=O)Nc3cccc(Cl)c3)no2)cc1	i	/	/	/
